For 15 compounds, potency estimated from few doses results are on record in PMC11062922 (Nature Chemical Biology, 2023).

SMILES strings stand for the structures. Read-outs that look alike come from different tables or passages of the source.

Common to all, as to set-up: species or system human, MV4-11 + K-562 + COLO205 + SK-N-BE2 + OVCAR-8
One experiment concerns BMPR1B. To be noted: read-out: apparent Kd, n = 1.
In the next experiment the test system is EPHA5. To be noted: read-out: apparent Kd, n = 1.
In a further experiment the test system is EPHB1. To be noted: read-out: apparent Kd, n = 1.
In another experiment the test system is FLT4. To be noted: read-out: apparent Kd, n = 1.
The subject of another experiment is NLK. The settings on record: read-out: apparent Kd, n = 1.
Another experiment relates to AKT1. To be noted: read-out: apparent Kd, compound concentrations: 100 nM and 1000 nM (sheet 'Samples'), n = 1.
Another experiment deals with RIOK2. To be noted: read-out: apparent Kd, compound concentrations: 100 nM and 1000 nM (sheet 'Samples'), n = 1.
A further experiment concerns DDR2. The settings on record: read-out: apparent Kd, n = 1.
The next experiment deals with BTK. The settings on record: read-out: apparent Kd, n = 1.
Another experiment has as its system CDK16. The settings on record: read-out: apparent Kd, compound concentrations: 100 nM and 1000 nM (sheet 'Samples'), n = 1.
The next experiment deals with CDK17. To be noted: read-out: apparent Kd; compound concentrations: 100 nM and 1000 nM (sheet 'Samples'), CATDS: 3.3819881865538602E-2; n = 1.
The test system of another experiment is CDKL5. The settings on record: read-out: apparent Kd, compound concentrations: 100 nM and 1000 nM (sheet 'Samples'), n = 1.
A further experiment has as its system EPHB6. The settings on record: read-out: apparent Kd, n = 1.
In a further experiment the test system is PLK4. To be noted: read-out: apparent Kd, compound concentrations: 100 nM and 1000 nM (sheet 'Samples'), n = 1.
Another experiment relates to PRKD2. The settings on record: read-out: apparent Kd, compound concentrations: 100 nM and 1000 nM (sheet 'Samples'), n = 1.
In a further experiment the test system is TNK2. The settings on record: read-out: apparent Kd, n = 1.
The test system of another experiment is JAK2. To be noted: read-out: apparent Kd, compound concentrations: 100 nM and 1000 nM (sheet 'Samples'), n = 1.
For another experiment, the system named is ACAD8. To be noted: read-out: apparent Kd; compound concentrations: 100 nM and 1000 nM (sheet 'Samples'), CATDS: 1.7028042656885199E-2; n = 1.
For another experiment, the system named is MAP2K5. To be noted: read-out: apparent Kd; compound concentrations: 100 nM and 1000 nM (sheet 'Samples'), CATDS: 5.3465139975610303E-2; n = 1.
The mark [1] stands for this setting: compound concentrations:100 nM and 1000 nM (sheet 'Samples').

In the case of `Cl.Oc1cccc(Nc2ccnc3cc(-c4ccncc4)ccc23)c1` [GW494601A], the potency estimated from few doses with BMPR1B (compound concentrations: 100 nM and 1000 nM (sheet 'Samples'), CATDS: 3.10657492682959E-2) was 211 nM; in the experiment on EPHA5 (compound concentrations: 100 nM and 1000 nM (sheet 'Samples'), CATDS: 3.7293479964616502E-2) it was 113 nM; with EPHB1 (compound concentrations: 100 nM and 1000 nM (sheet 'Samples'), CATDS: 2.51104508673669E-2) it was 479 nM; in the experiment with FLT4 (compound concentrations: 100 nM and 1000 nM (sheet 'Samples'), CATDS: 2.2541605457452998E-2), 773 nM; with NLK (compound concentrations: 100 nM and 1000 nM (sheet 'Samples'), CATDS: 1.9274779311166401E-2) it was 1830 nM.
As for `CS(=O)(=O)Cc1ccc(Nc2nccc(-c3c(-c4cccc(NC(=O)C5CCCCC5)c4)nn4ncccc34)n2)cc1` [GSK350559A], the potency estimated from few doses in the experiment with FLT4 (setting [1]) was 995 nM.
For the compound `COc1ccc(Nc2nccc(N3CCC(NC(=O)Nc4ccc5c(c4)OCO5)C3)n2)cc1` (stereo not shown) [GSK1379745A], the potency estimated from few doses in the experiment on AKT1 (CATDS: 3.7255828319427503E-2) is 1760 nM; in the experiment on BMPR1B (compound concentrations: 100 nM and 1000 nM (sheet 'Samples'), CATDS: 0.106136196425884) it was 316 nM; in the experiment on RIOK2 (CATDS: 4.3222091528321002E-2), 1280 nM.
`CCn1cc(-c2ccnc3[nH]c(-c4cccc(CN(C)C)c4)cc23)c(-c2ccc(NC(=O)N(C)C)cc2)n1` [GSK1070916]: the potency estimated from few doses with DDR2 (setting [1]) was 1830 nM.
In the case of `CC(C)c1nc(-c2cccc(NS(=O)(=O)c3ccccc3)c2)c(-c2ccnc(Nc3ccc4c(c3)CN(C)CC4)n2)s1` [GSK1649598A], the potency estimated from few doses in the experiment on BTK (compound concentrations: 100 nM and 1000 nM (sheet 'Samples'), CATDS: 1.37109395342906E-2) was 1210 nM; with CDK16 (CATDS: 3.5928247701673299E-2) it was 112 nM; in the experiment with CDK17, 124 nM; in the experiment with CDKL5 (CATDS: 3.80366995063171E-2) it was 101 nM; in the experiment on EPHB6 (compound concentrations: 100 nM and 1000 nM (sheet 'Samples'), CATDS: 1.8057075383437201E-2) it was 489 nM; in the experiment on FLT4 (compound concentrations: 100 nM and 1000 nM (sheet 'Samples'), CATDS: 1.55100813228086E-2), 772 nM. Further, the potency estimated from few doses was 66.8 nM with PLK4 (CATDS: 4.8867140762819797E-2); 59.3 nM in the experiment on PRKD2 (CATDS: 5.2743679485786801E-2); 842 nM with TNK2 (compound concentrations: 100 nM and 1000 nM (sheet 'Samples'), CATDS: 1.5113768238236E-2).
For `Cc1nn(C)c2cc(N(C)c3ccnc(Nc4cccc(S(N)(=O)=O)c4)n3)ccc12.Cl` [GW770220A], the potency estimated from few doses in the experiment on NLK (compound concentrations: 100 nM and 1000 nM (sheet 'Samples'), CATDS: 0.27942165636777999) was 1030 nM.
For `Cc1ccc(O)cc1Nc1ccnc2cc(-c3ccc(CN4CCCCC4)o3)ccc12` [GW557777X], the potency estimated from few doses is 73.2 nM with BMPR1B (compound concentrations: 100 nM and 1000 nM (sheet 'Samples'), CATDS: 2.1920480328631101E-2); 960 nM with BTK (compound concentrations: 100 nM and 1000 nM (sheet 'Samples'), CATDS: 1.36078174892899E-2); 800 nM in the experiment on DDR2 (compound concentrations: 100 nM and 1000 nM (sheet 'Samples'), CATDS: 1.39203861332134E-2); 15.6 nM in the experiment on EPHA5 (compound concentrations: 100 nM and 1000 nM (sheet 'Samples'), CATDS: 3.4723791615605203E-2); 1.47 nM in the experiment with EPHB1 (compound concentrations: 100 nM and 1000 nM (sheet 'Samples'), CATDS: 9.2243435191231293E-2); 1020 nM in the experiment with FLT4 (compound concentrations: 100 nM and 1000 nM (sheet 'Samples'), CATDS: 1.3507307153085599E-2). Further, the potency estimated from few doses in the experiment with PRKD2 (CATDS: 2.1213632342937001E-2) was 83.5 nM.
As to `COc1cc(Nc2ccnc3cc(-c4ccncc4)ccc23)cc(OC)c1OC.Cl` [GW494610A], the potency estimated from few doses is 233 nM with BMPR1B (compound concentrations: 100 nM and 1000 nM (sheet 'Samples'), CATDS: 3.91672481095015E-2); 1250 nM with EPHB1 (compound concentrations: 100 nM and 1000 nM (sheet 'Samples'), CATDS: 2.3499572328162702E-2); 536 nM in the experiment on EPHB6 (compound concentrations: 100 nM and 1000 nM (sheet 'Samples'), CATDS: 2.9510558776715799E-2); 110 nM in the experiment with NLK (compound concentrations: 100 nM and 1000 nM (sheet 'Samples'), CATDS: 5.2882757998729699E-2).
For `NC(=O)c1cccc(Nc2nccc(Nc3cccc4[nH]ncc34)n2)c1` [GW782612X], in the experiment with DDR2 (compound concentrations: 100 nM and 1000 nM (sheet 'Samples'), CATDS: 3.15347900030735E-2), the potency estimated from few doses is 2580 nM.
For `O=C1N=C(NCc2cccs2)SC1Cc1ccc2ncccc2c1` (stereo not shown) [RO4629078-000], the potency estimated from few doses in the experiment with BTK (compound concentrations: 100 nM and 1000 nM (sheet 'Samples'), CATDS: 1.32457116906247E-2) is 360 nM; with CDKL5 (CATDS: 6.9445234986253998E-3), 2320 nM; with EPHA5 (compound concentrations: 100 nM and 1000 nM (sheet 'Samples'), CATDS: 1.5844356878219199E-2), 259 nM; with EPHB1 (compound concentrations: 100 nM and 1000 nM (sheet 'Samples'), CATDS: 1.5393002457868701E-2), 272 nM; in the experiment on FLT4 (compound concentrations: 100 nM and 1000 nM (sheet 'Samples'), CATDS: 1.2746443799933199E-2), 389 nM; in the experiment with PLK4 (CATDS: 1.60355035004788E-2) it was 254 nM. Also, the potency estimated from few doses was 2110 nM in the experiment with PRKD2 (CATDS: 7.0804860166384202E-3); 183 nM in the experiment with TNK2 (compound concentrations: 100 nM and 1000 nM (sheet 'Samples'), CATDS: 1.95530569334194E-2).
`NC1=NC(=O)/C(=C/c2ccc3ncccc3c2)S1` [RO4569139-000]: the potency estimated from few doses in the experiment with JAK2 (CATDS: 8.9240627559774202E-2) is 708 nM.
For `Cl.Cl.Cl.c1ccc(Oc2ccc(Nc3ccnc4cc(-c5ccc(CN6CCNCC6)o5)ccc34)cc2)nc1.c1ccc(Oc2ccc(Nc3ccnc4cc(-c5ccc(CN6CCNCC6)o5)ccc34)cc2)nc1` [GW567142A], the potency estimated from few doses with ACAD8 was 2040 nM; in the experiment with AKT1 (CATDS: 1.79490160981602E-2), 1660 nM; in the experiment on BTK (compound concentrations: 100 nM and 1000 nM (sheet 'Samples'), CATDS: 2.14657129362281E-2), 922 nM; in the experiment with CDK16 (CATDS: 1.6285845495215501E-2), 2450 nM; in the experiment on MAP2K5 it was 111 nM; with RIOK2 (CATDS: 1.8917557706548099E-2), 1380 nM. Moreover, the potency estimated from few doses in the experiment with TNK2 (compound concentrations: 100 nM and 1000 nM (sheet 'Samples'), CATDS: 8.9201711222799504E-2) is 47.3 nM.
With `O=C1N=C(NCCc2cccc(Cl)c2)S/C1=C\c1ccc2ncccc2c1` [RO4509201-000], in the experiment with JAK2 (CATDS: 7.2632093710390006E-2), the potency estimated from few doses is 736 nM.
In the case of `CS(=O)(=O)CCNCc1ccc(-c2ccc3ncnc(Nc4ccc(OCc5cccc(F)c5)c(C(F)(F)F)c4)c3c2)o1` [GW576484X], the potency estimated from few doses is 2100 nM in the experiment on AKT1 (CATDS: 4.8644382119909499E-2); 1290 nM in the experiment with EPHA5 (compound concentrations: 100 nM and 1000 nM (sheet 'Samples'), CATDS: 6.1198720687785702E-2); 2180 nM in the experiment on NLK (compound concentrations: 100 nM and 1000 nM (sheet 'Samples'), CATDS: 4.7895996711747497E-2); 1410 nM in the experiment on RIOK2 (CATDS: 5.8358702635658101E-2).
For `CCN(CC)CCOc1ccc(Nc2ncc3cc(-c4c(Cl)cccc4Cl)c(=O)n(C)c3n2)cc1` [SB-601273], the potency estimated from few doses in the experiment with BMPR1B (setting [1]) is 239 nM; with BTK (setting [1]), 318 nM; with DDR2 (setting [1]), 319 nM; in the experiment with EPHA5 (setting [1]) it was 135 nM; in the experiment on EPHB1 (setting [1]), 10.6 nM; in the experiment on EPHB6 (setting [1]), 175 nM. For the same compound, the potency estimated from few doses with NLK (setting [1]) is 1310 nM; with TNK2 (setting [1]), 87.3 nM.
